From PubChem BioAssay (NCATS) come the findings set out here.

Test [1] addresses Cytochrome P450 1A2 (Homo sapiens) (UniProt P05177). The experiment in a line: p450-cyp1a2 (AID 410; calls by dose curve; also: potency is read from the fitted curve at half-maximal effect;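 as to activity change, negative = inhibition: -100% = full effect of reference inhibitor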). Summed up: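 O-Demethylation of luciferin 6' methyl ether by human CYP1A2 is monitored as luciferase luminescence. Substrate sits at Km (100uM); enzyme is 20nM. Values are scaled to 57 uM furafylline as maximal inhibition.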
Test [2] in a line: NFAT Signaling Pathway (AID 444; active = well fitted curve in either direction with a large enough effect, not every such curve was filed as active;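 also: carbachol stimulus at about its EC50 of 1 µM final; % is scaled to controls: 0 for no effect and ±100 for the full control effect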). The following applies: Jurkat NFAT-bla M1, carbachol, beta-lactamase ratio, 5 h; at 7.69 µM (top of the series) unless noted. Summed up: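 Jurkat cells with NFAT-driven β-lactamase reporter and co-expressed M1 receptor, stimulated with carbachol (final 1 uM, ~EC50), compound titration, 5 h at 37 °C. CCF4 loaded 1 h at RT; 460/530 nm ratio gave %activity and AC50.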

A short description of test [3]: Stat Signaling Pathway (AID 446; active = well fitted curve in either direction with a large enough effect, not every such curve was filed as active;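 also: ME-180 cervical cancer cells given 40 pM IL-6 alongside compound; SIE-controlled beta-lactamase reporter measured as 460/530 nm FRET emission ratio; % is scaled to controls: 0 for no effect and ±100 for the full control effect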). Particulars: ME-180 SIE beta-lactamase reporter, IL-6 stimulated, 5 h; at 7.69 µM (top of the series) unless noted. Summed up:
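Overnight-plated ME-180 cells bearing a STAT Inducible Element beta-lactamase reporter; 5 h co-exposure to compound and 40 pM IL-6; values normalized to 300 pM IL-6 and 125 nM JAK inhibitor controls.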

Test [4] has as its target Glucocorticoid receptor (Homo sapiens) (UniProt P04150). The test is described as follows: GR-GFP Redistribution (AID 450;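 active = compounds whose dose series gives a full or clear partial fitted curve of increased nuclear translocation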; also: potency is read from the fitted curve at half-maximal effect). Particulars: U2OS GR-GFP nuclear translocation, laser cytometry, 2 h.
For test [5] the target is unchanged. The test is described as follows: GR-EFC Redistribution (AID 451; calls by dose curve; also: potency is read from the fitted curve at half-maximal effect). Particulars: CHO-K1 GR-EFC translocation, beta-gal luminescence, 2 h. The method, boiled down:
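CHO-K1 cells expressing nuclear EA and GR-ED fragments of b-gal; compounds titrated up to 46 uM final, 2 h at 37 C. GR nuclear translocation read as complemented b-gal luminescence after 1 h RT detection.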

Test [6] concerns the target Mitogen-activated protein kinase 10 (Mus musculus) (UniProt Q61831). The test is described as follows: JNK3 AlphaScreen Assay (AID 530; active = well fitted curve in either direction with a large enough effect, not every such curve was filed as active;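 also: kinase came from lysate of stimulated human HepG2 cells; signal reports phosphorylation of biotinylated GST-cJun 1-79 at Ser73 with 10 µM ATP; % is scaled to controls: 0 for no effect and ±100 for the full control effect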). Summed up: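 Activity was read by AlphaScreen after JNK3-containing HepG2 lysate (cytokine pre-activated) phosphorylated biotinylated GST-cJun with 10 uM ATP at room temperature. Phospho-Ser73 cJun antibody with Protein-A acceptor beads provided detection.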
(In general: Bead proximity is the source of the signal in Alpha formats.)

Test [7] deals with 3',5'-cyclic-AMP phosphodiesterase 4B (Homo sapiens) (UniProt Q07343). The experiment in a line: qHTS Assay for Inhibitors of PDE-IV (AID 607; active = well fitted activation curve with a large enough effect in the main read-out, with a control signal flat, not every such curve was filed as active; also: % of control where 0% means no effect). Summed up:
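Live HEK293 cells with a modified cyclic nucleotide-gated (CNG) channel report intracellular cAMP via membrane-potential dye fluorescence (ex 535/em 590 nm). Endogenous PDE-IV was targeted. Compounds were tested at up to 22.9 uM final; RO 20-1724 100 uM served as control.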
For orientation: Quantitative high-throughput screening tests each substance at several concentrations.

Test [8] has as its target Cytochrome P450 3A4 (Homo sapiens) (UniProt P08684). The experiment in a line: qHTS Assay for Activators of Cytochrome P450 3A4 (AID 885). Also: nearly all actives have a fitted effect of over 65% in size. The method, boiled down: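 Using 20nM recombinant human CYP3A4 in potassium phosphate (200mM), substrate Luciferin-PPXE at 25uM, luminescent luciferin detection followed a 60-min RT NADPH reaction; data scaled to 57 uM ketoconazole.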

Test [9] is described as follows: Confirmation and Secondary Assay for Modulators of Hemoglobin Beta Chain Splicing at IVS2 705 locus (AID 930).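 Also: HeLa cells stably expressing the EGFP-705 splicing reporter; GFP fluorescence per well restored by corrected splicing of the IVS2-705 intron in EGFP; % of control where 0% means no effect.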 Summed up: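 Fluorescence gain (488 nm laser, 500-520 nm PMT) reflects restored correct splicing of a mutant IVS2-705 intron inside EGFP in stably transfected HeLa cells after 2-day compound treatment.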
Test [10] is described as follows: qHTS Assay for Lipid Storage Modulators (AID 1519; calls by dose curve). The following applies: Drosophila S3 cells, BODIPY lipid droplet/cell ratio, laser cytometry, cells loaded with oleic acid; for activity change, negative = inhibition: at 57.5 µM (top of the series). Summed up: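 Cells seeded at 5,000 per well were treated with compounds over a concentration series and loaded with oleic acid (400 uM, as added). Lipid droplet fluorescence (488 nm excitation, 500-530 nm channel) was read by laser-scanning cytometry and normalized to 20 uM Triacsin C.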

A short description of test [11]: Primary qHTS for small molecule stabilizers of the endoplasmic reticulum resident proteome: Secreted ER Calcium Modulated Protein (SERCaMP) assay (AID 1508630). Also: % is scaled to controls: 0 for no effect and ±100 for the full control effect. Summed up: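 The SH-SY5Y reporter protocol was run at 3 concentrations up to 38.3 uM (primary) or 11 concentrations (follow-up): 16 h compound, 100 nM thapsigargin for 4 h, then extracellular luciferase luminescence.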

The target of test [12] is Dual specificity protein kinase CLK4 (Homo sapiens) (UniProt Q9HAZ1). The experiment in a line: qHTS Assay for Inhibitors of CDC-like Kinase 4 (ADP-FP Assay) (AID 1795).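 Also: recombinant human CLK4 phosphorylating RS repeat peptide at 1 µM ATP; % is scaled to controls: 0 for no effect and ±100 for the full control effect; nearly all actives have a fitted effect of over 60% in size.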 Summed up: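 Kinase activity was followed as ADP output, converted from fluorescence polarization with a calibration curve. Reactions ran one hour at low ATP (1 uM) with RS peptide substrate.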
Test [13] deals with Ubiquitin carboxyl-terminal hydrolase 1 (Homo sapiens) (UniProt O94782). The experiment in a line: Inhibitors of USP1/UAF1: Pilot qHTS (AID 504865). Also: nearly all actives have a fitted effect of over 35% in size. Also: potency is read from the fitted curve at half-maximal effect. Summed up:
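Enzyme-free wells gave the negative control, while test wells held 1nM USP1/UAF1 preincubated with compound for 15 min at room temperature. Ub-Rho at 150nM final started the reaction, and fluorescence at 480/540 nm was recorded kinetically.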

In test [14] the target is Rap guanine nucleotide exchange factor 3 (Homo sapiens) (UniProt O95398). The experiment in a line: Confirmatory qHTS for antagonist of cAMP-regulated guanine nucleotide exchange factor 3 (EPAC1) (AID 1645880).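 Also: plate controls were DMSO only for no effect and full effect of the ATA control for full effect; nearly all actives have a fitted effect of over 55% in size.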 The method, boiled down: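 Released BODIPY-GDP fluoresces less than Rap1-bound BODIPY-GDP; the signal is followed at 480/540 nm at 5-min intervals over 30 min, after 5 min at room temperature. Reactions contain 100 nM EPAC1, 250 nM RAP1B-BODIPY-GDP and 50 uM GDP; results are normalized to ATA and DMSO.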

Test [15] has the same target. The test is described as follows: Confirmatory qHTS for agonist of cAMP-regulated guanine nucleotide exchange factor 3 (EPAC1) (AID 1645881).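 Also: EPAC1 catalysed release of BODIPY-GDP from Rap1B seen as fluorescence loss; 100% = effect of cAMP agonist control; nearly all actives have a fitted effect of over 75% in size.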
Test [16] deals with Rap guanine nucleotide exchange factor 4 (Homo sapiens) (UniProt Q8WZA2). The experiment in a line: Confirmatory qHTS for agonist of cAMP-regulated guanine nucleotide exchange factor 4 (EPAC2) (AID 1645884).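 Also: nucleotide exchange releases bodipy-GDP from Rap1 and this lowers its fluorescence; % is scaled to controls: 0 for no effect and ±100 for the full control effect; nearly all actives have a fitted effect of over 65% in size.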
Test [17] shares this target. The experiment in a line: Confirmatory qHTS for antagonist of cAMP-regulated guanine nucleotide exchange factor 4 (EPAC2) (AID 1645885). Also: nearly all actives have a fitted effect of over 25% in size. Also: potency is read from the fitted curve at half-maximal effect.
Test [18] has as its target Lysosomal acid glucosylceramidase (Homo sapiens) (UniProt P04062). The experiment in a line: Glucocerebrosidase-p2 (AID 348; in the data active = potency below about 10 µM; also: potency is read from the fitted curve at half-maximal effect). The following applies: purified GBA, blue fluorogenic substrate, 40 min. Summed up:
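Normal human glucocerebrosidase (0.2 nM) with blue fluorogenic substrate (80 uM final) in citrate/phosphate pH 5.9 with 10mM sodium taurocholate, 0.01% tween-20; 40 min RT, NaOH/glycine stop; fluorescence Ex 365/Em 440; AC50 from a titration from 0.6 nM upwards.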

The nature of test [19]: AP1 Signaling Pathway (AID 357; active = well fitted curve in either direction with a large enough effect, not every such curve was filed as active). Particulars: ME-180 (cervical carcinoma) AP-1-bla reporter, EGF-induced, beta-lactamase ratio, 5 h; at 7.69 µM (top of the series) unless noted. The method, boiled down:
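Cells are seeded overnight, exposed to compound titrations and an EC50 level of EGF for 5 hours at 37 °C, then loaded with CCF4 dye for 2.5 hours. Beta-lactamase activity under the AP-1 element is read as a blue/green ratio.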

[20] abbreviates: measured here: cell count channel max response.
Setting [21] is: measured here: lipid channel max response.

Results filed as inconclusive are left out. Active and inactive are the calls of the source. Unless noted, calls follow the shape of the dose curve; as a rule, active = well fitted curve in the direction sought with a large enough effect; inconclusive = small, poorly fitted or top-dose-only effect, or another doubt; inactive = no such curve, though single readings can be large; an effect the other way counts as inactive or inconclusive. A value given as a limit tells only on which side of the number the result lay.

Rap guanine nucleotide exchange factor 3 (Homo sapiens), sequence (O95398 whole entry, looked up): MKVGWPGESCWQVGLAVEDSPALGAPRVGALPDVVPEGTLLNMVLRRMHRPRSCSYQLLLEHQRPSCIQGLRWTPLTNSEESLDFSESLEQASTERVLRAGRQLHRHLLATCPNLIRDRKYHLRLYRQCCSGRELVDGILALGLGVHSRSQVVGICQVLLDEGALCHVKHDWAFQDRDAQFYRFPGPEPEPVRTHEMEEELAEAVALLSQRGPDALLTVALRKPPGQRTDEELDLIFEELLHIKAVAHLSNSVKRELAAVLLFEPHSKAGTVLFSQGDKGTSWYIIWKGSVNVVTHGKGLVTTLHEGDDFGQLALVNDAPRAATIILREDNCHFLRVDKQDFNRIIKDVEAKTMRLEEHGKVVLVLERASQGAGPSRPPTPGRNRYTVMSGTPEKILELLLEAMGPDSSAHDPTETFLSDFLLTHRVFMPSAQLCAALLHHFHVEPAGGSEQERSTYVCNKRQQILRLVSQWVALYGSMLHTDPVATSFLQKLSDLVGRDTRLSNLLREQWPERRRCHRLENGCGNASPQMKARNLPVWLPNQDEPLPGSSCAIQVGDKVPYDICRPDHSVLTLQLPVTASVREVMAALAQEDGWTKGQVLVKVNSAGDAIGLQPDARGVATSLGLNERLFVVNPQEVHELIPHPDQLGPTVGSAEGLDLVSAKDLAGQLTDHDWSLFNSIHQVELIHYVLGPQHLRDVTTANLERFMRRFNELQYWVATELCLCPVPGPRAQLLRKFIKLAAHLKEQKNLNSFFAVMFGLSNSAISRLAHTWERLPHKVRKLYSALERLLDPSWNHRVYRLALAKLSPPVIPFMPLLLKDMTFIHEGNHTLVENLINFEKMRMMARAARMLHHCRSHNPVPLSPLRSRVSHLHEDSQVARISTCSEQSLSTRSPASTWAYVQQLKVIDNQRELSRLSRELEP
3',5'-cyclic-AMP phosphodiesterase 4B (Homo sapiens), sequence (Q07343 whole entry, looked up): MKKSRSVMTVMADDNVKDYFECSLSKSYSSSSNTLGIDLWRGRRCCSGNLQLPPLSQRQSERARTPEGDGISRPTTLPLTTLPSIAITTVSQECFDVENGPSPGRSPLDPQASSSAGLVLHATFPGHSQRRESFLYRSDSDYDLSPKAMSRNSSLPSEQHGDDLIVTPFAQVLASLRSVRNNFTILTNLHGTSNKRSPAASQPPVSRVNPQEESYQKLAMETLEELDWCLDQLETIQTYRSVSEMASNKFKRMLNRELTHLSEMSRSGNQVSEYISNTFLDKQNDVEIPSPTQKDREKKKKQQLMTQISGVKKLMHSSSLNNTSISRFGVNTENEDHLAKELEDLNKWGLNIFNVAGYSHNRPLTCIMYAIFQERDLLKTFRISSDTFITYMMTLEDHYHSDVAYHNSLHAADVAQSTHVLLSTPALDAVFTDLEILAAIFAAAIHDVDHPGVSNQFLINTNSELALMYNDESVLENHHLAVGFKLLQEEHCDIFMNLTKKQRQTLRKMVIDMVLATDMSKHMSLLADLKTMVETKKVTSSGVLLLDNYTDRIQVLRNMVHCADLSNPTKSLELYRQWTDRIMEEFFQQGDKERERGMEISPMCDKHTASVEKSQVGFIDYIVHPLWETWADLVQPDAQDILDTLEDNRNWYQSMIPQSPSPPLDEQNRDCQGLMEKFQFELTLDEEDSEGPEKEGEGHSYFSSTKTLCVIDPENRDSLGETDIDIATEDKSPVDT
Glucocorticoid receptor (Homo sapiens), sequence (P04150 whole entry, looked up): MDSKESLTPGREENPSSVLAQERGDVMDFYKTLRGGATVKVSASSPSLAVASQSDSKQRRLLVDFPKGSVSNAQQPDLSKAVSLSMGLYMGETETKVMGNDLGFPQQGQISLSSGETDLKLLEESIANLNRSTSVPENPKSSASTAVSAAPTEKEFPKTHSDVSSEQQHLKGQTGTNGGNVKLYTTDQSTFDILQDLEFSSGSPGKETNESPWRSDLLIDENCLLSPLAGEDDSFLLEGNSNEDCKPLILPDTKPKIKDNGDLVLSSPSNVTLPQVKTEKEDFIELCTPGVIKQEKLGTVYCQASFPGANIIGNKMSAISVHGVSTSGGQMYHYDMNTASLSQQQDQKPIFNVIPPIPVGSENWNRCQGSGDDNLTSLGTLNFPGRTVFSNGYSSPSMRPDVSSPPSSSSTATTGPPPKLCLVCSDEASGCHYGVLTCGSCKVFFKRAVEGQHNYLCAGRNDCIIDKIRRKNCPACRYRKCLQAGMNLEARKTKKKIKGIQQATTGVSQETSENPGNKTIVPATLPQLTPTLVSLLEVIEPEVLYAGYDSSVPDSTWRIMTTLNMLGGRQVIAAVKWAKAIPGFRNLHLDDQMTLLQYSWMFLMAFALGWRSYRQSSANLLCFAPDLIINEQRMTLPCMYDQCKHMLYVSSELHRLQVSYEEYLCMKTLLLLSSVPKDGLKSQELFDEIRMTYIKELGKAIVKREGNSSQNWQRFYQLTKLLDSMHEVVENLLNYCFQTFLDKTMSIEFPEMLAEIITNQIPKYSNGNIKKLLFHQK
Cytochrome P450 1A2 (Homo sapiens), sequence (P05177 whole entry, looked up): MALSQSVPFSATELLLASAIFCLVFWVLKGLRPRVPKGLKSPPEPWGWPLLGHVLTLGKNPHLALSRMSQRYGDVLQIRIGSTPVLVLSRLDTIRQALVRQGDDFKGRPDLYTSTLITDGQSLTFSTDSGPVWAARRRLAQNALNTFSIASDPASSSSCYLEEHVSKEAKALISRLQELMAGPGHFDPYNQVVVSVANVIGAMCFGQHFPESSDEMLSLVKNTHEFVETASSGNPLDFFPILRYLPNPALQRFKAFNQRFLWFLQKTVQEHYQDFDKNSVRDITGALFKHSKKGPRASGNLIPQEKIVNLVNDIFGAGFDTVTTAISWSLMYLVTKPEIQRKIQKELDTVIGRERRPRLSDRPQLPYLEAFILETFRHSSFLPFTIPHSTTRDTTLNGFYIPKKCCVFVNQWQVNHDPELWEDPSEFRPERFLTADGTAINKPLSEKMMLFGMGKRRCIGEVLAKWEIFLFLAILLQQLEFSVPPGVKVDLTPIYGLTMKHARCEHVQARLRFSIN
Ubiquitin carboxyl-terminal hydrolase 1 (Homo sapiens), sequence (O94782 whole entry, looked up): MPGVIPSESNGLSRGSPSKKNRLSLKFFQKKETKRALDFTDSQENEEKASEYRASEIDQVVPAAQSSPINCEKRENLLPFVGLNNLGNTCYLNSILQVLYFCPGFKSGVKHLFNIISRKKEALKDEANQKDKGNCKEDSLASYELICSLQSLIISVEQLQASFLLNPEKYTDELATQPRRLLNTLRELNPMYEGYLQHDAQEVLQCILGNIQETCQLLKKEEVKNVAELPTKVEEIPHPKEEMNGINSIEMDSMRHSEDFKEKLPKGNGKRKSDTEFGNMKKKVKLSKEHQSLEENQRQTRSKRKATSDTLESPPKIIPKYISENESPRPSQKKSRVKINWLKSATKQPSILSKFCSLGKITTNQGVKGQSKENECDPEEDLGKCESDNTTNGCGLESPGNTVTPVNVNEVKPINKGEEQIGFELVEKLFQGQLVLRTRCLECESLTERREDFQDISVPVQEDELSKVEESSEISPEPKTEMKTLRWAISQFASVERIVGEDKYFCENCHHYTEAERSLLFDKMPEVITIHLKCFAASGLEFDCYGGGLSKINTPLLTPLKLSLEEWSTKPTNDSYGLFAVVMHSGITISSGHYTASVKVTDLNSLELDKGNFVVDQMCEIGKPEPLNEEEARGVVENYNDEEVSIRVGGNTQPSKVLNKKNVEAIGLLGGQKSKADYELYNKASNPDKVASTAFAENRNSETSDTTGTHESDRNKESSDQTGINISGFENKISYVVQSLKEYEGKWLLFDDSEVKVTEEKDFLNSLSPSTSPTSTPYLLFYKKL
Rap guanine nucleotide exchange factor 4 (Homo sapiens), sequence (Q8WZA2 whole entry, looked up): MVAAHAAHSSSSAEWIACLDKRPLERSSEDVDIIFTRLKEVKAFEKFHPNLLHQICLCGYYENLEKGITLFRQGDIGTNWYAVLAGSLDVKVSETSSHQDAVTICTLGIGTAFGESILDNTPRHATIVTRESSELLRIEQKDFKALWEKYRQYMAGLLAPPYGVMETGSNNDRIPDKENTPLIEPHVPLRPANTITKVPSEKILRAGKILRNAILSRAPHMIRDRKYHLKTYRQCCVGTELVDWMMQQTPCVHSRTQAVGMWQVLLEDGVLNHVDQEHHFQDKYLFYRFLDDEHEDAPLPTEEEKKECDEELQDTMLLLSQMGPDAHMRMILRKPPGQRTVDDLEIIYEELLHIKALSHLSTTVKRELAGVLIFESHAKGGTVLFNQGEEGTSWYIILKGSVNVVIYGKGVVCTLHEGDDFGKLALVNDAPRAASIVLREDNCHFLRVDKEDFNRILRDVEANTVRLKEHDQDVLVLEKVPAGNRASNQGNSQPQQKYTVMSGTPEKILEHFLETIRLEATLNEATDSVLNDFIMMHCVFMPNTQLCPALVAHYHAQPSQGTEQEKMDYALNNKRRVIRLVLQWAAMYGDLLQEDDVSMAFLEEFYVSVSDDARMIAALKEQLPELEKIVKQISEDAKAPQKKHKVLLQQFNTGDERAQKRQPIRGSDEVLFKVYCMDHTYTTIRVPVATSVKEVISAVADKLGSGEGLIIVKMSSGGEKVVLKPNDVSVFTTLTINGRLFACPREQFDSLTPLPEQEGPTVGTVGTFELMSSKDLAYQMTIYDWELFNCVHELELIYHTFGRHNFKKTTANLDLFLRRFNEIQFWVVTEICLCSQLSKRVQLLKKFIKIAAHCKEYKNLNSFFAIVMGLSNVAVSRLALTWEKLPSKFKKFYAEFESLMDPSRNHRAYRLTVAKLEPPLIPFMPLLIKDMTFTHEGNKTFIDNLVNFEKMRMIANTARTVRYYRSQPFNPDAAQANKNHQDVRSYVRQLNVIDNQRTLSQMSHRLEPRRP

In the case of `COCCNc1nc(-c2ccccc2C)nc2ccccc12`, the Potency in test [1] was 1.26 µM (active); in test [4], > 46 µM (inactive); in [5], > 46 µM (inactive). The figures for the activity change, negative = inhibition in [2] and in [10] were -2.48% (inactive) and 7.59% (inactive), respectively. Besides, in [3], the activity, negative = inhibition was 5.05% (inactive). Moreover, the Potency result in test [6], in [7] and in test [8] was “inactive” throughout. Besides, the molecule was called inactive in test [9] and in test [11]. Also, the results for the max response in [10] (setting [20]) and in test [10] (setting [21]) were 3.47% and 22.3%, respectively.

`COc1ccc2[nH]cc(CCNc3nc(-c4cccc(C#N)c4)nc4ccccc34)c2c1`: the Potency in test [4] and in [5] was > 46 µM (inactive) each time. In addition, the Potency entry in [6], in test [7], in test [12], in test [13], in test [14] and in [15] was “inactive” in each case. Besides, the Potency result in test [16] and in test [17] was “inactive” throughout. Further, in test [11], the outcome was inactive.

Take `Cc1ccccc1-c1nc(N(C)Cc2ccco2)c2ccccc2n1`: the Potency is > 11.4 µM (inactive) in test [18]; 1.58 µM (active) in [1]; > 46 µM (inactive) in test [4]; > 46 µM (inactive) in [5]; 28.2 µM (active) in [13]; 35 µM (active) in test [17]. The results for the activity change, negative = inhibition in [19] and in test [2] were 13.9% (inactive) and -24% (inactive), respectively. The activity, negative = inhibition in test [3] is -5.08% (inactive). Also, the Potency result in [6], in test [8], in test [12], in test [14], in test [15] and in test [16] was “inactive” throughout. Further, the outcome in [11] was inactive.

In the case of `CCCCCCCCCCCCCC(=O)O[C@H](CC(=O)O)C[N+](C)(C)C`, the Potency result in test [1], in [6] and in test [7] was “inactive” in each case. For the same molecule, the Potency in test [4] was > 46 µM (inactive); in test [5] it was > 46 µM (inactive); in test [13], 79.4 µM (active). For the same molecule, the activity change, negative = inhibition in [10] was 3.49% (inactive). In addition, the max response in [10] (setting [20]) is -5.36%; in [10] (setting [21]), -2.97%. For the same molecule, the outcome in [11] was inactive.

`CC(=O)N1CCC[C@@]2(CCN(C(=O)Nc3cccc(C#N)c3)C2)C1`: the activity change, negative = inhibition is -7.34% (inactive) in [19], 23.9% (inactive) in [2] and 2.15% (inactive) in test [10]. Besides, in test [3], the activity, negative = inhibition is 7.98% (inactive). For the same molecule, the Potency in test [5] was > 46 µM (inactive). Moreover, the Potency entry in test [6] and in [7] was “inactive” each time. Besides, the max response is -7.31% in [10] (setting [20]) and -0.637% in [10] (setting [21]). Further, in test [11], the result was inactive.

As to `Clc1cccc2c1CN(C1=NCCN1)C2`, the Potency is 0.398 µM (active) in [1], > 46 µM (inactive) in test [4] and > 46 µM (inactive) in [5]. Moreover, the Potency entry in test [6], in test [7] and in test [13] was “inactive” in each case. Moreover, the activity change, negative = inhibition in test [10] is 3.4% (inactive). In addition, the max response in test [10] (setting [20]) is 12.9%; in [10] (setting [21]) it was 20.6%. Moreover, the result in test [11] was inactive.

`Cc1nc2cnc(N3CCNCC3)nc2n(CCC#N)c1=O`: the activity change, negative = inhibition was -1.38% (inactive) in [19], -8.3% (inactive) in test [2] and 4.65% (inactive) in test [10]. For the same molecule, the activity, negative = inhibition in test [3] was -12.7% (inactive). For the same molecule, the Potency in test [4] was > 9.22 µM (inactive); in test [5] it was > 46 µM (inactive). Moreover, the Potency result in test [6] and in [7] was “inactive” each time. For the same molecule, the max response came out at 11.9% in test [10] (setting [20]) and 19.3% in [10] (setting [21]). Moreover, in test [11], the result was inactive.
